# Measurements published in the supplement of paper PMC8975748.
# Structures can show the parent of a compound that is named as a salt.
# System: Saccharomyces cerevisiae BY4741 SeMeCo community
# Test: z-score of subpopulation abundance vs DMSO median, subpopulation auxotrophic for HLUM; higher = larger share of this subpopulation than in DMSO controls
# Settings: 10 µM; 24 h; SM minimal medium; subpopulation (auxotrophy): HLUM
# Method: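 Fluorescent four-plasmid SeMeCo (self-establishing metabolically cooperating S. cerevisiae BY4741 community; plasmids pH-mRuby2, pL-mWasabi, pU-eCFP, pM-TagRFP657) was grown 24 h in minimal SM medium with each Selleck FDA-approved drug at 10 µM in 384-well plates. Cells were fixed and imaged by high-content confocal microscopy. For each auxotrophic subpopulation (and the prototroph), a z-score gives the deviation from the DMSO vehicle-control population median.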
row,SMILES,z-score of subpopulation abundance
1,C=C[C@]1(C)C[C@@H](OC(=O)CSC(C)(C)CNC(=O)[C@H](N)C(C)C)[C@]2(C)[C@H](C)CC[C@]3(CCC(=O)[C@H]32)[C@@H](C)[C@@H]1O [Valnemulin HCl],0.48
2,O=C(O)Cc1ccccc1Nc1c(Cl)cccc1Cl [Diclofenac Sodium],-0.38
3,Oc1c(Cl)cc(Cl)c2cccnc12 [Chloroxine],32.5
4,COc1ccc2c3c1O[C@H]1C[C@@H](O)C=C[C@@]31CCN(C)C2 [Galanthamine],1.34
5,O=C(c1ccccc1)c1ccc2n1CCC2C(=O)O (stereo not given) [Ketorolac],-0.11
6,C[C@@H](NCCCc1cccc(C(F)(F)F)c1)c1cccc2ccccc12 [Cinacalcet HCl],1.57
7,CCc1cccc2c3c([nH]c12)C(CC)(CC(=O)O)OCC3 (stereo not given) [Etodolac],-0.89
8,C[C@]12CC[C@@H]3c4ccc(O)cc4CC[C@H]3[C@@H]1C[C@@H](O)[C@@H]2O [Estriol],-0.69
9,CC(c1cc2ccccc2s1)N(O)C(N)=O (stereo not given) [Zileuton],0
10,Cc1ccc(Sc2ccccc2N2CCNCC2)c(C)c1 [Vortioxetine],-0.06
11,Cc1nc(=O)c2cc(CN(C)c3ccc(C(=O)N[C@@H](CCC(=O)O)C(=O)O)s3)ccc2[nH]1 [Raltitrexed],-1.38
12,Cc1ccccc1C(OCCN(C)C)c1ccccc1 (stereo not given) [Orphenadrine Citrate],-0.1
13,C[C@@H](O)[C@H]1C(=O)N2C(C(=O)OCOC(=O)C(C)(C)C)=C(SC3CN(C4=NCCS4)C3)[C@H](C)[C@H]12 [Tebipenem Pivoxil],-0.74
14,COc1c(N2CCNC(C)C2)c(F)cc2c(=O)c(C(=O)O)cn(C3CC3)c12 (stereo not given) [Gatifloxacin],-0.38
15,C=C[C@H]1CN2CC[C@H]1C[C@H]2[C@H](O)c1ccnc2ccc(OC)cc12 [Quinine HCl Dihydrate],0.6
16,CNS(=O)(=O)CCc1ccc2[nH]cc(C3CCN(C)CC3)c2c1 [Naratriptan HCl],-0.77
17,CCCCCc1ccc(C)cc1O [Amylmetacresol],0.41
18,COc1ccc2[nH]c([S@@+]([O-])Cc3ncc(C)c(OC)c3C)nc2c1 [NEXIUM (esomeprazole magnesium)],-0.44
19,CCCN1CCCC[C@H]1C(=O)Nc1c(C)cccc1C [Ropivacaine HCl],0.18
20,C[C@@H](O)[C@H]1C(=O)N2C(C(=O)O)=C(S[C@@H]3CN[C@H](C(=O)N(C)C)C3)[C@H](C)[C@H]12 [Meropenem Trihydrate],-0.25

row,SMILES,z-score of subpopulation abundance
1,CN1CCC[C@@H]1Cc1c[nH]c2ccc(CCS(=O)(=O)c3ccccc3)cc12 [Eletriptan HBr],-0.74
2,C[C@]12CC[C@@H]3c4ccc(OS(=O)(=O)O)cc4CC[C@H]3[C@@H]1CCC2=O [Estropipate],-0.39
3,CCn1cc(C(=O)O)c(=O)c2cc(F)c(N3CCN(C)CC3)cc21 [Pefloxacin Mesylate],-0.95
4,CCCN(CCc1cccs1)[C@H]1CCc2c(O)cccc2C1 [Rotigotine],-0.54
5,C/C(=C\C(=O)OCCCCCCCCC(=O)O)C[C@@H]1OC[C@H](C[C@@H]2O[C@H]2[C@@H](C)[C@H](C)O)[C@@H](O)[C@H]1O [Mupirocin calcium],-0.25
6,O=[N+]([O-])c1ccc(O)c2ncccc12 [Nitroxoline],36.6
7,CCCCCCCCN=c1ccn(CCCCCCCCCCn2ccc(=NCCCCCCCC)cc2)cc1 [Octenidine Dihydrochloride],58.5
8,Cc1cc2c(s1)Nc1ccccc1N=C2N1CCN(C)CC1 [Olanzapine],0.21
9,Nc1nc2ccc(OC(F)(F)F)cc2s1 [Riluzole],0.8
10,N[C@H]1CONC1=O [L-Cycloserine],5.78
11,CN1CC(=O)N2[C@H](c3ccc4c(c3)OCO4)c3[nH]c4ccccc4c3C[C@@H]2C1=O [Tadalafil],1.5
12,COc1ccc(C2CNC(=O)C2)cc1OC1CCCC1 (stereo not given) [Rolipram],-0.71
13,NC[C@H]1O[C@H](O[C@H]2[C@H](O)[C@@H](O[C@H]3O[C@H](CO)[C@@H](O)[C@H](N)[C@H]3O)[C@H](N)C[C@@H]2N)[C@H](O)[C@@H](O)[C@@H]1O [Kanamycin sulfate],-0.1
14,C#C[C@]1(O)CC[C@H]2[C@@H]3CCC4=CCCC[C@@H]4[C@H]3CC[C@@]21C [Lynestrenol],-0.6
15,C#C[C@]1(O)CC[C@H]2[C@@H]3CCC4=CC(=O)CC[C@@H]4[C@H]3C(=C)C[C@@]21CC [Etonogestrel],-0.23
16,CC(C)[C@H]1CC[C@H](C(=O)N[C@H](Cc2ccccc2)C(=O)O)CC1 [Nateglinide],0.69
17,CO/N=C(\C(=O)N[C@@H]1C(=O)N2C(C(=O)O)=C(COC(N)=O)CS[C@H]12)c1ccco1 [Cefuroxime sodium],-0.98
18,Cc1c(OCC(F)(F)F)ccnc1C[S+]([O-])c1nc2ccccc2[nH]1 (stereo not given) [Lansoprazole],1.37
19,CO/N=C(\C(=O)N[C@@H]1C(=O)N2C(C(=O)O)=C(CSC(=O)c3ccco3)CS[C@H]12)c1csc(N)n1 [Ceftiofur],0.07
20,OCCN1CCN(CCCN2c3ccccc3Sc3ccc(Cl)cc32)CC1 [Perphenazine],-0.22
